KB-3-1 tox – KB-3-1 parental cell cytotoxicity; KB-3-1 viability, CellTiter-Glo ATP luminescence, 72 h; Potency, µM (series often up to 46.1 µM), actives largely listed as cytotoxic; 400,000 tested, 1.4% active; also: % is scaled to controls: 0 for no effect and ±100 for the full control effect; nearly all actives have a fitted effect of over 60% in size
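Parental KB-3-1 adenocarcinoma cells in phenol-red-free DMEM with 10% FBS were pin-treated with compounds at several concentrations, incubated 72 h at 37 °C, and viability read by CellTiter-Glo luminescence; concentration-effect curves were fitted after normalization.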
S2 tox – viability counter-screen for ATXN expression inhibitors; S2 cells (HEK-293 line with an ATXN2-luciferase reporter) viability, CellTiter-Fluor protease fluorescence, 24 h; Potency, µM (titrated, usually from 56.7 µM), most hits filed as cytotoxic; 400,000 tested, 0.49% active; AID 651635; also: nearly all actives have a fitted effect of over 40% in size
HT1080 IDH1KD tx – kills HT-1080 cells with IDH1 knockdown; HT-1080 IDH1 knockdown viability, ATP luminescence, 48 h; Potency, µM (doses to about 46.1 µM), inactives show at the highest dose activity, negative = toxicity, actives largely listed as cytotoxic; 360,000 tested, 2% active;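 also: 0% = DMSO wells and -100% = cell-free medium wells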
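% activity derives from luminescence (CellTiter-Glo), normalised to DMSO and no-cell wells. HT-1080-IDH1KD cells, 750/well, had 48 h compound exposure at 37 °C.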
ATXN2 expr inh – reduces ATXN2 reporter expression in HEK-293 cells | AID 1745845 | 360,000 tested, 0.72% active | HEK-293 ATXN2-luciferase reporter, luminescence, 24 h | Potency, µM (doses to about 57 µM), inactives show at the top dose activity change, negative = inhibition, most hits filed as inhibitors; also: % is scaled to controls: 0 for no effect and ±100 for the full control effect; nearly all actives have a fitted effect of over 55% in size
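ATXN2-luciferase reporter cells (luciferase flanked by upstream and downstream ATXN2 gene portions) were treated 24 h at 37 °C with compounds at up to 57 uM. SteadyGlo luminescence gave expression; GF-AFC fluorescence gave viability.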
KB-V1 cytotox – KB-V1 MDR subline cytotoxicity; KB-V1 MDR cells viability, CellTiter-Glo, 72 h; Potency, µM (titrated, usually from 46.1 µM), actives largely listed as cytotoxic; 400,000 tested, 3.4% active; AID 1347076; also: % is scaled to controls: 0 for no effect and ±100 for the full control effect; nearly all actives have a fitted effect of over 60% in size
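Drug-selected KB-V1 cells, grown in DMEM lacking phenol red with 10% FBS, receive compound titrations; after three days at 37 degrees C, surviving cell ATP is quantified by CellTiter-Glo luminescence and responses normalized and curve-fitted.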
HT1080NT lethal – kills 2HG-producing HT-1080-NT fibrosarcoma cells; HT-1080-NT fibrosarcoma viability, CellTiter-Glo ATP luminescence, 48 h; Potency, µM (top dose mostly 46.1 µM), without a hit: top-dose activity, negative = less viability, hits mostly cytotoxic; 360,000 tested, 1.6% active; AID 686970;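 also: NT is the 2HG producing partner of a matched IDH1 knockdown line; 0% = DMSO-treated cells and -100% = media-only wells without cells; nearly all actives have a fitted effect of over 55% in size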
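HT-1080-NT; 750 cells/well; 5% FBS RPMI; 48 h compound, 37 degrees C; CellTiter-Glo luminescence; curve fitting and curve-class assignment.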
The depositor's hits bear a star; i = inactive; ? = inconclusive; . = no result given; [ ] = another dose, or the depositor's remark. In the library only some 6.2% were active in any assay of this set; here they are far more common. Calls follow the shape of the dose curve; as a rule, active = well fitted curve in the direction sought with a large enough effect; inconclusive = small, poorly fitted or top-dose-only effect, or another doubt; inactive = no such curve, though single readings can be large; an effect the other way counts as inactive or inconclusive. Potency is read from the fitted curve at half-maximal effect.

SMILES	KB-3-1 tox	S2 tox	HT1080 IDH1KD tx	ATXN2 expr inh	KB-V1 cytotox	HT1080NT lethal
CCOC(=O)c1sc(NC(=O)CCc2ccccc2)nc1C	?	i	-6%	.	i	-17%
C=CCC[C@H](Cc1ccc(F)cc1)C(=O)OC[C@H](Cc1c[nH]c2ccccc12)NC(=O)[C@@H](CC=C)CC(=O)N[C@@H](CO)Cc1ccccc1	?	18µM*	?	16µM*	i	?
C=CCn1c(SCC(=O)N2CCCCCC2)nc2ccccc2c1=O	i	i	-2%	18%	i	-2%
CCc1nc(-c2cc(S(=O)(=O)N3CCN(c4ccccc4)CC3)ccc2OC)no1	i	i	.	-5%	i	.
O=C(NC(=S)N1CCN(c2ccc([N+](=O)[O-])cc2Cl)CC1)c1ccco1	i	i	0%	0%	21µM*	5%
CC1(C)Cc2ccccc2C2=NNC(=O)C2=N1	?	?	7.3µM*	?	?	23µM*
CCN(CC)CCN(C(=O)c1ccco1)c1nc2c(C)cccc2s1	i	i	.	-11%	i	.
CCOC(=O)c1c(-c2ccc(OC)cc2)oc2ccc(OCc3ccccc3C)cc12	i	i	.	12%	?	.
COc1ccc(NC(=O)c2cc3c(s2)CCC(C)C3)cc1S(=O)(=O)N1CCOCC1 (centres undefined)	i	?	-26%	?	3.7µM*	-14%
COc1ccc(NC(=O)COc2ccc(S(=O)(=O)NC3CCCCC3)cc2)cc1OC	i	i	.	-16%	i	.
COc1c(Cl)cc(C(=O)NN)cc1Cl	i	i	2.6µM*	-21%	i	2.1µM*
CC1CN(C(=O)c2ccccc2Oc2ccccc2)CC(C)O1 (centres undefined)	21µM*	i	1%	.	i	-4%
N#CC1=C2SCC(O)(c3ccccc3)N2C(=O)CC1c1ccccc1F (centres undefined)	9.2µM*	?	16µM*	-7%	?	?
O=C(Nc1nc2ccccc2s1)c1ccc([N+](=O)[O-])o1	?	?	-14%	.	?	?
Clc1cccc(N/N=C(\Cc2nc3ccccc3[nH]2)c2ccccc2)c1	?	?	-23%	0%	21µM*	4%
COc1ccc(OC)c(Nc2cc(C(=O)NCCCN3CCOCC3)c3ccccc3n2)c1	i	i	?	-1%	18µM*	-30%
COc1ccc(-c2n[nH]c(=S)n2/N=C/C=C/c2ccccc2OC)cc1	10µM*	i	-4%	-5%	18µM*	-9%
Cc1cnc(N2CCC(C(N)=O)CC2)nc1-c1cccc(N(C)C)c1	i	.	.	.	i	.
Cc1ccc2cccc(NC(=S)NC(=O)c3ccccc3)c2n1	i	i	-4%	14%	?	-18%
Cc1ccc(-n2c(SCc3ccc(C#N)cc3)nnc2-c2ccccn2)cc1	i	i	4%	3%	i	8%
CCc1nn(CC(=O)NCCc2ccc(OC)c(OC)c2)c(=O)c2cc3occc3n12	i	i	.	-3%	i	.
COc1ccccc1N1CCN(C(=O)/C=C/c2ccc(C)cc2)CC1	i	i	7%	6%	16µM*	5%
CC(=O)N1CCN(C(=O)CCN(c2ccccc2)S(=O)(=O)c2ccc(C)cc2)CC1	i	i	16%	14%	i	6%
CCCCN(CC)CCNC(=O)c1cc2c(-c3ccc(Cl)cc3)nn(C)c2s1	?	.	21µM*	?	23µM*	21µM*
CCOC(=O)c1cccc(NC(=O)c2ccc3nc(CCc4ccccc4)oc3c2)c1	i	i	.	37%	i	.
SMILES	KB-3-1 tox	S2 tox	HT1080 IDH1KD tx	ATXN2 expr inh	KB-V1 cytotox	HT1080NT lethal
S=C(Nc1ccc(Cl)c(Cl)c1)NC1CCN(Cc2ccccc2)CC1	?	.	23µM*	?	?	26µM*
CN1C(=O)C2CCCCN2c2ccc(C(=O)NCc3ccccc3Br)cc21 (centres undefined)	i	i	.	76%	i	.
Cc1cc(C)n2nc(S(=O)(=O)N(C)Cc3ccccc3)nc2n1	i	i	4%	-1%	i	6%
O=C(CN1C(=O)c2ccccc2S1(=O)=O)c1ccc2c(c1)OCCCO2	i	i	6%	0.28µM*	i	7%
Clc1cccc(N2CCN(c3ncnc4c3nc3n4CCCCC3)CC2)c1	13µM*	.	.	18µM*	15µM*	.
CCOC(=O)c1ccc(NC(=O)CCc2nc(-c3cccc(C)c3)no2)cc1	?	i	-21%	-10%	21µM*	-13%
COc1ccc2c(c1)OC(C)CN(CCNC(=O)C1CCOC1)C2 (centres undefined)	.	i	.	.	.	.
Cc1cccc(NC2=NC(C)(C)N=C(N)N2)c1	1.6µM*	i	0.16µM*	-10%[11.3 µM]	i	0.33µM*
O=C1c2ccccc2C2=Nc3ccccc3SC(c3ccc(Cl)cc3)C12 (centres undefined)	i	?	?	-1%	i	?
Cc1ccccc1N=C(c1ccccc1)C1C(=O)c2ccccc2C1=O	?	i	?	3%	21µM*	?
COc1cc(OC)cc(C(=O)NC(=S)NCCc2ccccc2)c1	i	i	35µM*	-50%	i	?
CC1CCCC(NC(=O)CC2Nc3ccccc3NC2=O)C1C (centres undefined)	i	i	0%	-11%	16µM*	-3%
CCOC(=O)c1c(C)[nH]c(C(=O)OC(C(=O)N(C)C)c2ccccc2)c1C (centres undefined)	?	.	.	.	i	.
O=C(/C=C/c1cccc([N+](=O)[O-])c1)c1cccs1	?	?	16µM*	?	?	10µM*
COc1ccc(OC)c(NC(=O)CN(c2ccccc2OC)S(=O)(=O)c2ccc(C)cc2)c1	?	i	.	-1%	i	.
COC(=O)c1ccc(C2c3c(oc4cc(C)c(C)cc4c3=O)C(=O)N2c2ccccn2)cc1 (centres undefined)	i	i	.	3%	i	.
Cc1ccc(CSc2nc3ccncc3[nH]2)cc1	12µM*	?	?	?	i	?
O=C(C1CCC(Cn2c(=O)c3sccc3n(Cc3ccccc3)c2=O)CC1)N1CCOCC1 (centres undefined)	?	i	.	-1%	i	.
COc1ccc(-c2csc(NC3OC(=O)c4c3ccc(OC)c4OC)n2)cc1OC (centres undefined)	i	?	2.6µM*	?	i	2.1µM*
